Over roughly 9,900 sequences, “r (bound/input frequency ratio)” has its median near 0.7; the highest 2% begin near 6.5. The sample holds the highest values, similar sequences and a random draw of the others, so the mix is not that of the screen.

B1: ENSMUSG00000029636.13|Wasf3 (ssRNA)
RNA: GGGAGUUCUACAGUCCGACGAUCGCUUCGAUAUCCGCAUGCUAGUUUGAUGAGAAUGACUGGUCUGACUGAGGCACAAGGGCCAGGCGACCAGUGGACAGCCAGGGCCCCAUAUGCAAGUGUGUUAGGAGCUCCUGUGCUCUCUGCACCCUCACAGUGGUAUUUCCCUGUAGCUUUAGUCCCUUUUGUAUUAACAGUGUGAUUUGCUUCUGCACAUCCUUCUGGAUUUGUUGAGUAUUUACUGUGUAAUACUUAAGUGCCACAGAACACAGCACACCGUGCUGCACACCAGGAAACUCGCAGUCUCUUGCGGUCGCACUAGUGUGGAAUUCUCGGGUGUCAAGG
B2: ENSMUSG00000061578.1299|Ksr2 (ssRNA)
RNA: GGGAGUUCUACAGUCCGACGAUCGCUUCGAUAUCCGCAUGCUACGUGUUGCUGGGUCCCAGGGGAUUGGCUGUAGUUAAUUAAAAGCACCUGUCUCUGUCAUCUCUGCACCCAACUGAAUCUCCCACCCUCAAGUGUACCUCUCAGGAUAUCCCCAGGCACACGAAGAUGGAAUGGAAAGCCAGUGGGUAUCUCCCACCCACUUAGAUGCUGAUGGCCUGGGACUAUAAACAGGGACAGUUGGGUCUCCUAAGGAAUAGCUUCCAGGUCCAGGAUGCUGGCAUCUCCCAGAGAGAACUCCAUCCUCUUGCGGUCGCACUAGUGUGGAAUUCUCGGGUGUCAAGG
B3: ENSMUSG00000090935.112|Synj2bp (ssRNA)
RNA: GGGAGUUCUACAGUCCGACGAUCGCUUCGAUAUCCGCAUGCUAGUUCCUGUAGCUAUGGUGCUGCUACCAGUGUUUGCCCUCACCAUGGUAGCAGUUUGGGCCUUCGUGAGAUACCGAAAGCAGCUUUGAAAUGCUUGCUGUCUUCCAGUGUGUCCAAUGAACUCUCUCUCUCACUCACCAUCUCUGACAUCCUCCCAUAUUCUUUCUCCUCCACAUAGCCAAUACAAGAUUUAAAGUGACUGCUUAUCACCCAAAACCCUGCUAUUCAAAAUCUCCUAUUCUAAUGGAAGAGUACAGGGGUUCUCUUGCGGUCGCACUAGUGUGGAAUUCUCGGGUGUCAAGG
B4: ENSMUSG00000034801.219|Sos2|230:238 (ssRNA)
RNA: GGGAGUUCUACAGUCCGACGAUCGCUUCGAUAUCCGCAUGCUAUCUGCUAUUUGACUAAUUUGUAAGUCUGGAACAAAAGUGUCUUAUGGCAUAAGAACCAACUGCCAUUGUCAAACCUAUUAACUGUCUUUAAUCUCGUGUUAACUGAAAUUUUUGAAAAGUUUUUCCAGAUUAGUAAUAUUUAAACAGAAAAUACUUUAAAAAGCUUUAUUAAAUUUUUUAAUCAGGAUAAAGCUUUGCCAUUUGGAUACUAUCAUUCAAAGUGAUCAAGCAUACAUACUUAUGCUGAUAGUGCAGUAGCACUCUUGCGGUCGCACUAGUGUGGAAUUCUCGGGUGUCAAGG
B5: ENSMUSG00000028439.106|Fam219a|156:160 (ssRNA)
RNA: GGGAGUUCUACAGUCCGACGAUCGCUUCGAUAUCCGCAUGCUACCCUCAUCUCCAGAUGGGAAGCCUGGCAGCGCUGUCCAAAGGGAUACUGUCUCUCCAUUAGAUAACUCCUUCCACUGUCUCCCUCCCCCGCUUUCUUACUUUCUGAGGGUUGGGAAGGUAAGAUGGGCCUUAGAGAGAAGCCAGGUUUGGGGAUGCAUACACCUGUUCUCACCGGUCUCUAACCAGUGCAUCUGUCUCUCUGCCUCAUCCCCACACCGCCCUGCCACCCCCAGUCUUCUGUCUAUUGGUUCCAGGCUGGACUCUUGCGGUCGCACUAGUGUGGAAUUCUCGGGUGUCAAGG
B6: ENSMUSG00000061578.55|Ksr2 (ssRNA)
RNA: GGGAGUUCUACAGUCCGACGAUCGCUUCGAUAUCCGCAUGCUACACGCUGGACCAGUGUGUGCGCAUGUGUCUACACAUGGACAGGGCCAACUGCUAUCCUUCUGCCUGGACGAGCCAGCUGUGGAGUGUCCCAGCUGUGCUAUCCUGGAACACAGAACCAGGAUGGAACCAGAAACAAUACACCUGCUCCGUUGUCAAGGCUUCUAGGCCAAGGUCAGGGUAGGGAGGUGGGGUGGGUUAAACUUGCAAACAUCUGAUUUUAGAGGUCCCAUUCCAAGAUGGAAGUCACCGGUUGCCGCUGACUCUUGCGGUCGCACUAGUGUGGAAUUCUCGGGUGUCAAGG
B7: ENSMUSG00000031028.274|Tub (ssRNA)
RNA: GGGAGUUCUACAGUCCGACGAUCGCUUCGAUAUCCGCAUGCUAAAAAAGUAGAGUCAUGUAGAGUCAUGCUUUGAAUAUGUGGGUCAUGCUUUAGAUAUGAAGAGGCUAUGCAGGUAAGGAGGCUGGAUUGAUGUAAAUGGAAGUAGUACUUUAAGAAAGCUCUAGAUUUCCCAGGUUGGACACUCGACGAAAGGCACACCUGCUGCAGCAGGUUCUGACACACCUGAGCCAUACAUUGCCAUCAGAGAACCCUCAGCGAGGUAGCCUUUGUUUACAGUCUAGUUUCUAGAGGGCAGUAGGACCUCUUGCGGUCGCACUAGUGUGGAAUUCUCGGGUGUCAAGG
B8: ENSMUSG00000031028.129|Tub|126:130;202:207 (ssRNA)
RNA: GGGAGUUCUACAGUCCGACGAUCGCUUCGAUAUCCGCAUGCUACCAAAUAUCUGAGUGGAUGGGGAUGAUAGGAGUCAUCCAGUAGACUCCCUACAUCAGGGCUCUCAGCAGCCCCAGCACAACACCUAUGACACACACACAGGAUCUAGGUCACCAUUCAAGUAAUGCAUACCUUCAGGAAGAAUGUCCUCUCUGGGAAGACUCAGCUCCCAUUAUUGCCAGCAUGCCAUGAUCAGUGAGGGCACACACCCAUGCUUAGGGGGAUGGCGCAGGGUGAGGGGAGCAGAGGAUAUUUUAGGGCCCUCUUGCGGUCGCACUAGUGUGGAAUUCUCGGGUGUCAAGG
B9: ENSMUSG00000004113.208|Cacna1b|46:50;236:240 (ssRNA)
RNA: GGGAGUUCUACAGUCCGACGAUCGCUUCGAUAUCCGCAUGCUACAUCGGGUGGAUUGGGUGGGAGCUGCUCAGAGCAGCACGGGGGCUACACACUUAGGGACAUUGACAGUGUCCAUCAGCAUGUCAGAGAAGCAGCUGUAGUGCCCGUGUUUCUCCCUGAGUCAUGGGUUCUGAAGAAGCCAGAGCGGCACAAUGCGUGCUUGCAUGAGGCACUUUCAGCCUUUUUAAAUCUGACUCUCAGGGAUGGGAUGCCUGCCAAGUAGGGUGUAAUCUCUGUACACAUUUUAAAACAACAACAACAACUCUUGCGGUCGCACUAGUGUGGAAUUCUCGGGUGUCAAGG
B10: ENSMUSG00000022095.101|Fam160b2 (ssRNA)
RNA: GGGAGUUCUACAGUCCGACGAUCGCUUCGAUAUCCGCAUGCUAUGCUCUACCCUCCUGGAGGCUGUUGCAAAAUUCCCAACUGCCUCCUGGCAGAGGCCCAAAGUAUGCUCUGCGCCCAGGCGGGGGCAGCUGCUAACAAGAGCCCUGGCGCAGCUGCAGCCAGGGCAGGCGAGAGCCUUGGAGCUGGGUGCCAGGCUCCAGCUCCAGCUCCAGCUGGUUCCUCUCUGGCGCCUUCUGAACCCGUCUCAGCAAGUCCGAAACACCUGGGCAGAGAGGUCAUUGACCAGGGAUGGGGGCCCUUGCUCUUGCGGUCGCACUAGUGUGGAAUUCUCGGGUGUCAAGG
B11: ENSMUSG00000028439.159|Fam219a (ssRNA)
RNA: GGGAGUUCUACAGUCCGACGAUCGCUUCGAUAUCCGCAUGCUACAGGAGCCAGGCUUCCAGAAAGGCUCUUCAAGAGCAAGCUUAAGGAAAUACAGUGAGCCAAGUGGCUGUAUGAUAUGGUAUGGUAUGGUAUGGUAUGGUAUGGUAUGGUAUGCACAUGUGUGUGCAUGUGUGUGUGCCUGUGUGUGUGCGUGUGCGUGUGUGUAUGUGUGUGCGUGUGUGUGUGUGUGUGUUGUACCCGAGUGUGUGUUGAGCCUAUCUGUCCAGGGAACCAGAUUGGUGUCCGAGAUGAGGAAAUGGCUCUCUUGCGGUCGCACUAGUGUGGAAUUCUCGGGUGUCAAGG
B12: ENSMUSG00000028439.158|Fam219a (ssRNA)
RNA: GGGAGUUCUACAGUCCGACGAUCGCUUCGAUAUCCGCAUGCUAAAAGUCCAGGAGCCAGGCUUCCAGAAAGGCUCUUCAAGAGCAAGCUUAAGGAAAUACAGUGAGCCAAGUGGCUGUAUGAUAUGGUAUGGUAUGGUAUGGUAUGGUAUGGUAUGGUAUGCACAUGUGUGUGCAUGUGUGUGUGCCUGUGUGUGUGCGUGUGCGUGUGUGUAUGUGUGUGCGUGUGUGUGUGUGUGUGUUGUACCCGAGUGUGUGUUGAGCCUAUCUGUCCAGGGAACCAGAUUGGUGUCCGAGAUGAGGAACUCUUGCGGUCGCACUAGUGUGGAAUUCUCGGGUGUCAAGG
B13: ENSMUSG00000028439.162|Fam219a (ssRNA)
RNA: GGGAGUUCUACAGUCCGACGAUCGCUUCGAUAUCCGCAUGCUAAAAGGCUCUUCAAGAGCAAGCUUAAGGAAAUACAGUGAGCCAAGUGGCUGUAUGAUAUGGUAUGGUAUGGUAUGGUAUGGUAUGGUAUGGUAUGCACAUGUGUGUGCAUGUGUGUGUGCCUGUGUGUGUGCGUGUGCGUGUGUGUAUGUGUGUGCGUGUGUGUGUGUGUGUGUUGUACCCGAGUGUGUGUUGAGCCUAUCUGUCCAGGGAACCAGAUUGGUGUCCGAGAUGAGGAAAUGGCUGUGGCCUGGGAAAUCAGUCUCUUGCGGUCGCACUAGUGUGGAAUUCUCGGGUGUCAAGG
B14: ENSMUSG00000028439.160|Fam219a (ssRNA)
RNA: GGGAGUUCUACAGUCCGACGAUCGCUUCGAUAUCCGCAUGCUACCAGGCUUCCAGAAAGGCUCUUCAAGAGCAAGCUUAAGGAAAUACAGUGAGCCAAGUGGCUGUAUGAUAUGGUAUGGUAUGGUAUGGUAUGGUAUGGUAUGGUAUGCACAUGUGUGUGCAUGUGUGUGUGCCUGUGUGUGUGCGUGUGCGUGUGUGUAUGUGUGUGCGUGUGUGUGUGUGUGUGUUGUACCCGAGUGUGUGUUGAGCCUAUCUGUCCAGGGAACCAGAUUGGUGUCCGAGAUGAGGAAAUGGCUGUGGCCCUCUUGCGGUCGCACUAGUGUGGAAUUCUCGGGUGUCAAGG
B15: ENSMUSG00000028439.161|Fam219a (ssRNA)
RNA: GGGAGUUCUACAGUCCGACGAUCGCUUCGAUAUCCGCAUGCUAUUCCAGAAAGGCUCUUCAAGAGCAAGCUUAAGGAAAUACAGUGAGCCAAGUGGCUGUAUGAUAUGGUAUGGUAUGGUAUGGUAUGGUAUGGUAUGGUAUGCACAUGUGUGUGCAUGUGUGUGUGCCUGUGUGUGUGCGUGUGCGUGUGUGUAUGUGUGUGCGUGUGUGUGUGUGUGUGUUGUACCCGAGUGUGUGUUGAGCCUAUCUGUCCAGGGAACCAGAUUGGUGUCCGAGAUGAGGAAAUGGCUGUGGCCUGGGAACUCUUGCGGUCGCACUAGUGUGGAAUUCUCGGGUGUCAAGG

TDP-43, sequence (Q13148 whole entry): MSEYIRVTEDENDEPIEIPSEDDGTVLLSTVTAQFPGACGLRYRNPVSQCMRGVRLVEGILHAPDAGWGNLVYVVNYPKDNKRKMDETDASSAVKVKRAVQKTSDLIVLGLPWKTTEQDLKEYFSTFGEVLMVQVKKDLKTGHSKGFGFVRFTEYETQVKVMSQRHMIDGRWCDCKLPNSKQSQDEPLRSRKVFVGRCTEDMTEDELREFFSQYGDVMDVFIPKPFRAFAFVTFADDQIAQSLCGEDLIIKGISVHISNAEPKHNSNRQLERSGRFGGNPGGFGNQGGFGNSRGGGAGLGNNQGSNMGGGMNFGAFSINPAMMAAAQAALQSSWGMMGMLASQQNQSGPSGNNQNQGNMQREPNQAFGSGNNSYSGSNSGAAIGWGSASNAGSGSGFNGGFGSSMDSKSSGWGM

The assay concerns the target TDP-43 (Homo sapiens, UniProt Q13148 1-414). The experiment in a line: RNA Bind-n-Seq with designed 260-mer pool; 25 mM Tris-HCl, 150 mM KCl, 3 mM MgCl2, BSA (printed 500 mg/mL), 20 units/mL SUPERase IN; pH not stated; 500 nM RNA pool, 1 h, 4 C; TDP-43 5, 50, 500 nM; high values mean tight binding. The following applies: protein: recombinant; tags: SBP (GST cleaved off with PreScission; pGEX-GST-SBP). Put shortly: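 Streptavidin beads captured recombinant SBP-tagged TDP-43 at 5, 50 or 500 nM, and the beads were incubated for 1 h at 4 °C with 500 nM of an in vitro-transcribed pool of 260-nt 3′ UTR oligos in 25 mM Tris-HCl, 150 mM KCl, 3 mM MgCl2, BSA and SUPERase IN. After washing, bound RNA was eluted with biotin, reverse transcribed, PCR-amplified and sequenced. Binding is reported as R, the mapped-read-normalized abundance of each oligo in the bound sample divided by its abundance in the input. Two independent protein batches served as duplicates.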
For the molecule B1, the binding signal is 0.391 R (bound/input frequency ratio). With B2, the binding signal is 0.299 R (bound/input frequency ratio).

On to B3, for which the binding signal was 2.02 R (bound/input frequency ratio). Regarding B4, the binding signal is 0.0202 R (bound/input frequency ratio). For the molecule B5, the binding signal was 0.353 R (bound/input frequency ratio). As for B6, the binding signal was 0.378 R (bound/input frequency ratio). B7: the binding signal was 0.687 R (bound/input frequency ratio).

Turning to B8, the binding signal is 0.668 R (bound/input frequency ratio). Regarding B9, the binding signal is 0.881 R (bound/input frequency ratio). In the case of B10, the binding signal is 0.743 R (bound/input frequency ratio). For B11, the binding signal was 7.39 R (bound/input frequency ratio). On to B12, for which the binding signal is 6.13 R (bound/input frequency ratio). B13: the binding signal was 8.11 R (bound/input frequency ratio). As to B14, the binding signal is 6.51 R (bound/input frequency ratio). Turning to B15, the binding signal was 8.09 R (bound/input frequency ratio).
